The compounds below were run against Calmodulin-1 (Homo sapiens) (UniProt P0DP23) (assay: calcium-bound CALM1 binders on microarrays, profiling panel, artefact control for SMM control-protein annotation, biochemical, small-molecule microarray, Cy5-labelled CALM1, plus calcium (AID 1112;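 further: score merges spot fluorescence with signal to noise from triplicate slides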)). Conditions: Cy5-CALM1 binding fluorescence, higher = more signal.

Compound | composite z-score
CCCCC(CC)C(O)C1C=CC2C(=O)NC(=O)C2N1Nc1ccccn1 (stereo unspecified) | 0.431
CC(C)C[C@@H]1NC(=O)[C@@H]2C[C@H](C(=O)NCCCC[N+](C)(C)C)[C@H](c3cccc(OCCO)c3)N2C1=O | 0.348
COCCOC(=O)N1C(=O)[C@@]2(c3ccccc31)[C@H](c1ccccc1OCCO)N1[C@H](c3ccccc3)[C@H](c3ccccc3)OC(=O)[C@H]1[C@@H]2C(=O)N1CCc2cc(OC)c(OC)cc2C1 | 0.0498
CN1C(=O)C2C=CC(C(O)COCc3ccccc3)N(Nc3ccccc3)C2C1=O (stereo unspecified) | -0.57
[N-]=[N+]=NCc1ccccc1[C@H]1OC(c2ccc(OCCCO)cc2)=N[C@@]1(Cc1ccccc1N=[N+]=[N-])C(=O)NCCN1CCOCC1 | 0.305
C[N+](C)(C)CCCCNC(=O)[C@H]1C[C@H]2C(=O)NCC(=O)N2[C@H]1c1ccc(O)cc1 | -0.966
Cc1ccc(F)cc1S(=O)(=O)N[C@@H]1CCN(C(=O)c2ccc(OC(C)C)cc2)C1 | -0.603
COCCOC(=O)N1C(=O)[C@@]2(c3ccccc31)[C@H](c1ccc(OCCO)cc1)N1[C@H](c3ccccc3)[C@H](c3ccccc3)OC(=O)[C@H]1[C@@H]2C(=O)NC[C@H](O)c1ccccc1 | 0.716
CCCCC=C[C@@H](NC(=O)CCc1ccccc1)c1ccccc1 | 0.57
COc1ccc([Si](C)(C)[C@@H]2[C@@H](CCO)O[C@]3(C(=O)N(Cc4ccc(N5C(=O)c6ccccc6Oc6ccccc65)cc4)c4ccccc43)[C@H]2C)cc1 | 0.751
CC[C@@H]1[C@@H]2C3C(=O)N(CC)C(=O)C3CC(=O)[C@@H]2[C@H](c2ccc(C)cc2)N1S(=O)(=O)c1ccc(C)cc1 (stereo partly specified) | 0.409

From PubChem BioAssay
